# Most compounds without a hit are left out; they make up all but 1.9% or so of the library.
# PABP1 MLLE inh – blocks PAM2 peptide binding to the PABP1 MLLE domain | 360,000 compounds, 0.36% hits | inhibition, % at 20 µM | GST-MLLE / FITC-PAM2 fluorescence polarization; in the data active = inhibition above about 35%, passing the limit was not always enough;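 note: plate controls were DMSO wells with GST-MLLE for no effect and wells lacking GST-MLLE protein for full effect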
# eIF4E-4G inh – blocks eIF4E binding to eIF4G. P63073+Q04637. TR-FRET eIF4E-eIF4GI(517-606) binding, 2 h. inhibition, % at 21.7 µM. 220,000 compounds, 0.37% hits. AID 782;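 active = inhibition above about 30%, limit read from the data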;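 note: 0% = full FRET control wells and 100% = background wells lacking eIF4GI fragment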
# 14-3-3 Bad PPI – disrupts binding of bovine 14-3-3 zeta to phospho-Bad peptide; TR-FRET 14-3-3zeta/Dy647-pBad peptide displacement, 1 h; 220,000 compounds, 0.71% hits; inhibition, % at 21.7 µM;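 active = inhibition above about 70%, limit read from the data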;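 note: 0% = full 14-3-3 plus peptide FRET controls and 100% = background without 14-3-3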
# Target sequence (P63103 whole entry, looked up): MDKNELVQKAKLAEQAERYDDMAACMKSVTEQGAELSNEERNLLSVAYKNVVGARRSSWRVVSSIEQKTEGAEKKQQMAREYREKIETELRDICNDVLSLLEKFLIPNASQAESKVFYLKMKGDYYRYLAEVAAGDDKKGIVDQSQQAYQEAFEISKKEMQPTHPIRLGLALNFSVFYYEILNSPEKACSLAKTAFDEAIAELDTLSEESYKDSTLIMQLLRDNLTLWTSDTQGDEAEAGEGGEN
# eIF4H FP inh – inhibitors of RNA binding by human eIF4H. Q15056. eIF4H fluorescence polarization binding assay. inhibition, % at 35 µM. 290,000 compounds, 0.94% hits. AID 2012;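 note: calls also rest on retests at 20 µM and on dose response follow-up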
# PABP polyA inh – blocks human PABP binding to poly(A) RNA; P11940; 290,000 compounds, 1% hits; fluorescence polarization; calls only at 35 µM;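 note: calls also rest on retests at 20 µM and on dose response follow-up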
# * hit, by the source's call; i = inactive; ? = inconclusive; / = not tested or not shown; + = active, no number; [ ] = dose if it differs, or a comment. Unless noted, the rule behind the calls is not given here.
SMILES,PABP1 MLLE inh,eIF4E-4G inh,14-3-3 Bad PPI,eIF4H FP inh,PABP polyA inh
CCN(CC)S(=O)(=O)c1cccc(C(=O)N/N=C2\CCCC(=O)C2)c1,-5,-3,-4,55,+
CCOCCOC(=O)C1=C(C)Nc2ccc(C)cc2S1,31,-3,-16,-2,i
Cc1ccc(NC(=O)CN2C(=O)S/C(=C/c3ccc(O)c([N+](=O)[O-])c3)C2=O)cc1C,-2,45*,83*,68,i
O=C(CCCSc1ccccc1)Nc1nc(-c2ccco2)c(-c2ccco2)s1,-5,0,-2,96*,i
COc1cccc(OCc2nc3c4cnn(-c5ccccc5)c4ncn3n2)c1,-5,1,17,-5,i
CCCCNC(=O)c1cccnc1SCC(=O)Nc1ccccc1OC,7,-2,-2,-10,i
COc1ccccc1-n1c(SCC(=O)Nc2cccc3ccccc23)nc(O)cc1=O,7,-17,-8,-6,i
CCOc1ccc(CC(=O)N2CCN=C2SC)cc1,-3,-5,-9,-5,+
CCC(=O)Nc1ccc(Cl)c(NC(=S)NC(=O)COc2ccccc2)c1,39*,-2,-18,-4,i
CCc1n(CC(O)COC2CCCCC2)c2ccccc2[n+]1C (centres undefined),-94,23,30,1,+
Cc1nn(CCC(=O)O)c2nc(-c3cccnc3)cc(C(F)(F)F)c12,15,11,73*,-6,i
O=C(Cn1c(=O)n(Cc2ccco2)c(=O)c2c3c(sc21)CCCCC3)Nc1ccccc1,6,10,9,78*,+
CCN1C(=O)/C(=C2\Sc3ccccc3N2CC)OC1=S,46*,-5,-66,-1,i
N#Cc1cnn2c(-c3ccccc3)ccnc12,1,2,-4,11,i
COc1ccc(NC(=O)/C(=C\c2ccc(OC)c(OC)c2)NC(=O)c2ccco2)cc1,-8,/,/,0,i
CCOC(=O)Cn1c(=NC(=O)c2sc3ccccc3c2Cl)sc2cc(S(N)(=O)=O)ccc21,-1,13,79*[fluorescence artefact?],9,i
S=C(NCc1ccccc1)Nc1cccc2cnccc12,12,/,/,2,i
O=C(N/N=C/C=C/c1ccccc1[N+](=O)[O-])c1cccs1,-17,4,1,-9,i
O=C(CSc1nnc(SCc2ccccc2Cl)s1)N/N=C/c1c[nH]c2ccccc12,-113,1,-9,7,i
O=P(O)(c1ccccc1)c1ccccc1O,7,-6,18,-7,i
COc1ccc(/C=c2\sc3nc(-c4ccccc4OC)nn3c2=O)c(OC)c1,51*,-29,57,-1,i
Cc1ccc(-c2nc3c(c(=O)[nH]c(=O)n3Cc3ccccc3)n2Cc2ccccc2)o1,-13,2,11,0,i
Cc1cc(C)nc(CCNC(=O)CC2C(=O)NCCN2Cc2ccccc2)n1 (centres undefined),10,/,/,18,i
O=C(O)CCN1CCc2ccccc2C1c1ccncc1 (centres undefined),11,/,/,-4,i
CCCNC(=O)OC[C@H]1O[C@H](CCO/N=C(\C)CCN2CCc3nc(-c4ccccc4)c(-c4ccccc4)cc3C2)C=C[C@@H]1Oc1ccc(OC)cc1,/,-3,7,68*,i
SMILES,PABP1 MLLE inh,eIF4E-4G inh,14-3-3 Bad PPI,eIF4H FP inh,PABP polyA inh
O=C(CCC(=O)N1CCOc2ccccc21)NCCc1ccccc1,13,/,/,1,i
O=C(COC(=O)c1ccc2ncsc2c1)Nc1cc(Cl)ccc1F,3,/,/,/,/
COc1ccc(C(=O)NCc2ccc3c(c2)OCO3)cc1,-10,2,-9,-4,i
CS(=O)(=O)c1ccc(C(=O)Nc2ccc(N3CCCC3)cc2)c(Cl)c1,0,8,-7,82*,+
CCN(CC(=O)NCc1ccc(Cl)cc1)C(=O)CSCC(=O)Nc1cccc(C)c1,-33,/,/,-1,i
COc1cc2c(cc1OC)-c1cc(NCc3ccccn3)nc(=O)n1CC2,4,88*,91*[fluorescence artefact?],-7,i
COc1cc(N)c(Cl)cc1C(=O)OCC(=O)c1cccs1,-3,/,/,-4,i
COc1cc(/C=N/NC(=O)c2ccccn2)cc2c1OCO2,-10,0,0,?,+
CCOC(=O)c1ccc2c(c1)nc(SCC(=O)c1cc3ccccc3o1)n2CC,-125,40*,-6,3,i
CC1CCN(c2ccccc2NC(=S)NC(=O)C(C)(C)C)CC1,39*,-2,-5,-5,i
Nc1cc2nc[nH]c2cc1N,4,36*,92*,?,i
C[C@@H]1O[C@@H](OC[C@H]2O[C@@H](Oc3c(-c4ccc(O)c(O)c4)oc4cc(O)cc(O)c4c3=O)[C@H](O)[C@@H](O)[C@@H]2O)[C@H](O)[C@H](O)[C@H]1O,-7,-4,8,61*,+
COc1ccc(C(=O)NCc2ccc3c(c2)cc(C)n3C)cc1,51*,2,1,49,i
COc1cccc(/C=N/Nc2nc3ccccc3n3cnnc23)c1O,-6,3,13,28,i
CC(=O)N1CCN(Cc2cc(=O)oc3cc(C)cc(C)c23)CC1,-4,/,/,/,/
CCCS(=O)(=O)c1ccc(COC(=O)c2cccc(NC(=O)C(C)C)c2)cc1,5,4,-1,+,+
COc1ccc2oc(C(=O)OCC(=O)Nc3ccc(C)c(S(=O)(=O)N4CCOCC4)c3)c(C)c2c1,8,/,/,/,/
CCc1ccc2nc(NC(=O)c3ccc4c(=O)[nH]c(CN5CCOCC5)nc4c3)sc2c1,/,-36,94*[fluorescence artefact?],-1,i
O=[N+]([O-])c1cc([N+](=O)[O-])c(Oc2ccc(Cl)c3cccnc23)cc1NN1CCCCC1,-1,/,/,0,i
N=C1S/C(=C\c2ccco2)C(=O)N1c1ccc2c(c1)OCO2,-11,13,29,91,+
COc1cc2ccc3c(CCN(C)C)cc(OC)c(OC)c3c2cc1OC,-54,/,/,-7,+
CCc1cc(=O)oc2cc3occ(-c4ccc(OC)c(F)c4)c3cc12,6,19,94*,-1,i
O=[N+]([O-])c1cc(O)c2ncccc2c1,/,-1,-11,32,i
O=S(=O)(Nc1ccc(-c2ccc3nncn3n2)cc1)c1cccc(F)c1,2,/,/,/,/
CCOC(=O)C1=C(c2ccccc2)NC(N)=NC1c1ccc(OCc2ccc(C(=O)OC)cc2)cc1 (centres undefined),0,28,90*,-14,i
N#CC1=C(N)C(C#N)(C#N)[C@H](c2cccnc2)[C@H]2CN(C(=O)OCc3ccccc3)CC=C12,26,5,3,31,i
CCOc1ccc2[nH]c(SCC(=O)OC)c([N+](=O)[O-])c2c1,54*,3,-2,54*,+
COc1ccccc1CNC(=O)c1cnccn1,-6,-5,-5,54,+

# Compound activity (PubChem BioAssay)
